# Laboratory results published in PubChem BioAssay AID2546 (National Center for Advancing Translational Sciences (NCATS), 2010).
# In all, about 310,000 compounds went through this assay and about 11,000 (3.5%) were called active. Another 8% or so got no clear call; they are omitted. The call rests on the fitted dose curve; in most records, active means well fitted inhibition curve with a large enough effect; inconclusive means small, poorly fitted or top-dose-only effect, or effect the other way; inactive means flat fitted curve, though single readings scatter. This excerpt belongs to a sample that is enriched for actives.
# Test: VP16 counterscreen qHTS for inhibitors of ROR gamma transcriptional activity;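 further: Gal4-VP16 expression switched on by copper sulfate through the metallothionein promoter; nearly all actives have a fitted effect of over 50% in size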
# Conditions: Drosophila S2 Gal4-VP16 UAS-luciferase, luminescence, 20 h; series mostly up to 53.6 µM; activity, negative = inhibition: at the top concentration
# On the % scale 0 is the no-effect control and ±100 the full control effect; potency means the concentration at half of the fitted maximal effect.
Compound,"activity, negative = inhibition",Potency
CCc1cc(=O)oc2c(C)c(OCC(=O)N3CC[C@@]4(O)CCCC[C@H]4C3)ccc12,-6.71% (inactive),
Cc1cnc(CNc2nc(-c3cccnc3)nc3ccccc23)cn1,3.82% (inactive),
Cc1ccc(O)c(NC(=O)c2cc(-c3ccco3)on2)c1,5.28% (inactive),
CCN(C(=O)c1cc([N+](=O)[O-])ccc1NCc1cccnc1)c1ccccc1,-7.93% (inactive),
Cc1ccc(-c2nc3ccccc3[nH]c2=O)cc1,-9.75% (inactive),
CCOc1ccc(NC(=O)C2CCN(C(=O)N3CCOc4ccccc43)CC2)cc1,-5.72% (inactive),
Cc1nc(NNC(=O)c2ccccc2)cc(-c2ccccc2)n1,-19.6% (inactive),
COc1ccc(CCNC(=O)NS(=O)(=O)c2ccc(C)cc2)cc1OC,3.35% (inactive),
CCN(CC)c1ccc(/C=N/NC(=O)c2cnccn2)c(O)c1,,5.62 µM (active)
O=[N+]([O-])c1c(NCCO)cc(Sc2nc3ccccc3s2)c2nonc12,,5.01 µM (active)
COc1ccc(OCC(=O)NNC(=O)c2ccc(-c3ccccc3)cc2)cc1,-1.67% (inactive),
NC(=S)N/N=C/c1ccc([N+](=O)[O-])cc1,-6.63% (inactive),
COc1ccc(NC(=O)CS(=O)(=O)c2ccccc2)cc1,6.5% (inactive),
CC(=O)Nc1cc(C(=O)O)ccc1S(=O)(=O)c1ccc(Cl)cc1,1.43% (inactive),
CCC(C)c1ccccc1NC(=O)CN(C)CC(=O)Nc1ccccc1SC (stereo unspecified),-15.4% (inactive),
O=S(=O)(Nc1ccccn1)c1ccc(Oc2ccccc2)cc1,3.87% (inactive),
Cc1ccc(N/C=C/C(=O)c2ccccc2)cc1C,-55.9% (inactive),
Cc1cccc(NC(=O)NC(=S)NC(=O)c2ccccc2)c1,,5.01 µM (active)
Cc1cccc(C(=O)Nc2nnc(Cc3c[nH]c4ccccc34)s2)c1,0.0774% (inactive),
O=C(COc1ncnc2ccccc12)NC(=O)NCc1ccccc1,16.6% (inactive),
CC1CN(S(=O)(=O)c2ccc(C(=O)Nc3sccc3C(N)=O)cc2)CC(C)O1 (stereo unspecified),2.1% (inactive),
O=C(Nc1cc2ccccc2oc1=O)C1CCCCC1,-0.778% (inactive),
S=c1[nH]c2ccccc2c2ccccc12,,17.8 µM (active)
COc1ccc(C2c3[nH]c4ccccc4c3C[C@H]3C(=O)N(CC(C)C)CC(=O)N23)c(OC)c1 (stereo partly specified),-0.271% (inactive),
O=C(/C=C/c1ccco1)Nc1cccc(-c2nc3ccccc3[nH]2)c1,12.4% (inactive),
Cc1cccc(NC(=O)COC(=O)CCc2ccccc2)c1C,-0.134% (inactive),

Compound,"activity, negative = inhibition",Potency
CCCCn1c(SCC(=O)NCC2CCCO2)nc2ccc(N3CCOCC3)cc2c1=O (stereo unspecified),,11.2 µM (active)
O=C(O)CCC(=O)Nc1ccc(OCC2CCCO2)cc1 (stereo unspecified),2.4% (inactive),
O=C(Nc1nnc(-c2ccc(Cl)cc2)o1)c1ccccc1Br,,4.47 µM (active)
CCc1nn(CCCC(=O)Nc2ccc(C)c(C)c2)c(=O)c2cc3occc3n12,-2.24% (inactive),
COc1ccc(NC(=O)CSc2nc(SC)ns2)c(OC)c1,-10.1% (inactive),
Cc1ccccc1N1CC(C(=O)Nc2nnc(SCCC3OCCO3)s2)CC1=O (stereo unspecified),-0.0441% (inactive),
O=[N+]([O-])/C=C/c1ccc2c(ccn2Cc2ccccc2)c1,,11.2 µM (active)
Cc1cn([C@H]2CC(F)[C@@H](CO)O2)c(=O)[nH]c1=O (stereo partly specified),0.784% (inactive),
COC(C(=O)Nc1ccc(C(C)=O)cc1)c1ccccc1 (stereo unspecified),16.9% (inactive),
Cc1cccc(NC(=S)NCCN(C2CCCCC2)C2CCCC2)c1,-73% (inactive),
COc1ccc(CNC(=O)c2cc(=O)c3c(C)cc(C)cc3o2)cc1,3.05% (inactive),
COc1ccc(S(=O)(=O)N2CCSCC2)cc1,10.7% (inactive),
COCCn1c(SCC(=O)N2CCCCCC2)nc2c(c1=O)SCC2,4.31% (inactive),
COC(=O)N/N=C/c1cn(CCCOc2ccc(C)cc2)c2ccccc12,,1 µM (active)
COc1cc(N=Cc2c(O)c3ccccc3oc2=O)c(OC)cc1Cl,-16% (inactive),
CCn1c2ccc(F)cc2c2nnc(SCCN3CCOCC3)nc21,-1.32% (inactive),
Cc1cccc(OCC(=O)NCC(=O)N/N=C/c2ccc(N(C)C)cc2)c1,-0.208% (inactive),
O=C(O)c1ccccc1C(=O)Nc1nc(-c2ccccc2)cs1,0.0927% (inactive),
O=C(CSc1ccc(-c2ccco2)nn1)Nc1cccc(F)c1,-2.6% (inactive),
CCC(C)c1ccc(NC(=S)NCc2ccccn2)cc1 (stereo unspecified),,8.91 µM (active)
CCCOc1ccc(CNC(=O)C2CCN(c3nn4c(=O)cc(C)nc4s3)CC2)cc1,-5.78% (inactive),
COc1ccc(C(=O)NC(=S)N2CCNC(=O)C2CC(=O)OC(C)C)cc1 (stereo unspecified),,10 µM (active)
CC1CCCN(S(=O)(=O)c2ccc(C(=O)Nc3nnc(-c4ccncc4)o3)cc2)C1 (stereo unspecified),-10.1% (inactive),
Cc1nnc(NC(=O)C(c2ccccc2)c2ccccc2)s1,7.09% (inactive),
Cc1cc(=O)oc2c3c(cc(OCC(=O)NCc4ccccn4)c12)OC(C)(C)CC3,-3.85% (inactive),
Cc1cc(O)ccc1-c1cnc2ccccc2n1,-20.2% (inactive),

Compound,"activity, negative = inhibition",Potency
Cc1onc(-c2ccccc2)c1C(=O)NNC(=S)NC(=O)c1ccc(F)cc1,,2 µM (active)
Cc1[nH]nc(-c2ccc(OCc3cnn(-c4ccccc4)c3)cc2O)c1Oc1ccc(Cl)cc1,,3.98 µM (active)
Cn1cccc1C(=O)N1CCc2ccccc2C1,-17.5% (inactive),
Cc1nc2sc3c(c2c(=O)n1NC(=O)CCl)CCCC3,0.993% (inactive),
COc1ccc(NC(=O)CCCC2CCCCC2)c(OC)c1,9.83% (inactive),
Cc1cccc(NC(=O)c2cccnc2Cl)n1,6.9% (inactive),
O=[N+]([O-])c1cccc2ncccc12,21.2% (inactive),
COc1cccc(CNc2ncc(-c3ccccc3)n2C)c1,-9.84% (inactive),
CCc1ccc(/C=C2\SC(N3CCOCC3)=NC2=O)cc1,-8.68% (inactive),
O=C(NCCCN1CCOCC1)c1ccc2c(c1)N(Cc1cccc(F)c1)C(=O)c1ccccc1S2,-0.386% (inactive),
COC(=O)c1ccc2c(=O)n(CCN3CCOCC3)c(SCC(=O)Nc3cccc(OC)c3)nc2c1,8.75% (inactive),
COc1ccc(Oc2ncc3nc(C)c(=O)n(-c4ccccc4)c3n2)cc1,4.94% (inactive),
O=C(CN(Cc1ccc(Br)cc1)S(=O)(=O)c1ccccc1)NCc1ccncc1,-8.26% (inactive),
O=C(N/N=C/c1sc(N2CCCCC2)nc1-c1cccs1)c1cccnc1,,10 µM (active)
O=C(NCc1ccco1)c1cccn2c(=O)c3c4c(sc3nc12)CCCC4,,11.2 µM (active)
COc1cc2c(cc1OC)C(c1ccccc1Br)NC(=O)C2 (stereo unspecified),-3.64% (inactive),
O=C(Nc1cccc([N+](=O)[O-])c1)Nc1ccc(Cl)cn1,-8.42% (inactive),
O=C1C[C@@H](c2ccc3ccccc3c2)N1S(=O)(=O)c1ccccc1[N+](=O)[O-],-6.73% (inactive),
COc1cc2c(cc1OC)C(C)N(S(=O)(=O)c1cnc(Cl)c(Cl)c1)CC2 (stereo unspecified),-0.844% (inactive),
CN(C)c1ccc(-n2cccc2/C=N/n2cnnc2)cc1,,14.1 µM (active)
Cc1ccnc(-n2sc3ccccc3c2=O)n1,,11.2 µM (active)
O=C(C1CCN(Cc2ccc(Cl)cc2)CC1)N1CCN(Cc2ccc3c(c2)OCO3)CC1,-22.4% (inactive),
CC(=O)N1c2ccc(S(=O)(=O)N3CCCC(C(=O)Nc4cccc(Cl)c4)C3)cc2CC1C (stereo unspecified),-23.7% (inactive),
COc1cccc(N2C(=O)CN(Cc3ccccc3)C2=S)c1,-3.18% (inactive),
